# Compounds without any hit were thinned out: in the full panel of roughly 83,000, 20% have a hit.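 Note: values are percent growth. 100 is the growth of untreated cells, values between 100 and 0 indicate rising inhibition; between -100 and 0 indicates cell death.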 A number with no mark means an inactive call. The source made the active and inactive calls. Rule for the calls: active = growth percent below 10; inactive = the rest.
# Experiments:
# Assay in all cases: NCI-60 one-dose screen, 48 h (100 = growth as untreated, 0 = no growth, -100 = all killed)
# Settings in all cases: 10 µM unless noted
# T-47D breast = tested on: T-47D breast
# BT-549 breast = tested on: BT-549 breast
# MDA-MB-435 melanoma = tested on: MDA-MB-435 melanoma
# SW-620 colon = tested on: SW-620 colon
# MCF7 breast = tested on: MCF7 breast
# HCT-116 colon = tested on: HCT-116 colon
# HCC-2998 colon = tested on: HCC-2998 colon
# KM12 colon = tested on: KM12 colon
SMILES,growth (T-47D breast),growth (BT-549 breast),growth (MDA-MB-435 melanoma),growth (SW-620 colon),growth (MCF7 breast),growth (HCT-116 colon),growth (HCC-2998 colon),growth (KM12 colon)
CCN1CCN(c2cc(C(=O)Nc3nc(-c4cc(OC)c(OC)c(OC)c4)cs3)cc(C(F)(F)F)c2)CC1,43.7%,75.2%,74.4%,65.6%,39.8%,33.4%,43.9%,71.1%
O=C(O)c1[nH]c(=O)[nH]c(=O)c1[N+](=O)[O-],109%,107%,106%,109%,98.8%,100%,99.2%,115%
CNC(=O)c1cc(Oc2ccc3c(c2)sc2nc(-c4cc(OC)c(OC)c(OC)c4)cn23)ccn1,-4.73% (active),24%,51.7%,77.4%,32.1%,55.2%,74.6%,66.3%
O=C(Cc1ccccc1)Nc1nc(O)c(/C=C2\C(=O)C=Cc3ccccc32)s1,90%,98.9%,101%,95.7%,101%,90.1%,110%,106%
COc1cc(C(=O)n2nc(N3CCN(C)CC3)c3cc(N)ccc32)cc(OC)c1OC,57.7%,27.9%,-12% (active),30%,11.6%,7.66% (active),89.7%,57.9%
COc1ccc(C(=O)Nc2ncc(Cc3cccc(Cl)c3)s2)cc1OC,3.79% (active),50.7%,0.543% (active),27.4%,11%,27.2%,16.9%,18%
Cc1ccc(-c2nc(N3CCNCC3)c3oc(-c4ccccc4)nc3n2)cc1,-57.8% (active),85.1%,-81% (active),-55.1% (active),-74.6% (active),-71% (active),-61.1% (active),-89.1% (active)
C1=C(N2CCCC2)CCC1,104%,113%,95.1%,101%,91%,102%,110%,109%
O=[N+]([O-])c1ccc(-c2nc(N3CCOCC3)c3c4c(sc3n2)CCCC4)cc1,83.5%,82.3%,99.1%,95.1%,73.1%,68.1%,102%,95.5%
CCSc1nc(NC)c2cc(-c3ccc(C(F)(F)F)cc3)ccc2n1,91.4%,94.4%,102%,105%,92.8%,96.9%,111%,103%
CCNC(=O)c1[nH]cc(-c2ccccc2)c1-c1cc(OC)c2c(c1OC)OCO2,87%,98.4%,103%,97.6%,101%,90.7%,104%,121%
CCN(C(=O)N1CCN(c2cc3c(cc2F)c(=O)c(C(=O)O)cn3C2CC2)CC1)c1nc(-c2ccc(Cl)cc2)cs1,22.3%,-8.09% (active),17.9%,18.3%,9.42% (active),9.89% (active),25%,13.1%
Cc1ccc(C(C(N)=O)C(C(N)=O)c2ccccc2)cc1 (stereo not given),112%,113%,109%,105%,112%,101%,112%,105%
CN(C)CCCC1(c2ccc(F)cc2)OCc2cc(-c3cccc4[nH]ccc34)ccc21 (stereo not given),-39.2% (active),73.8%,-42.1% (active),-24.6% (active),-24.1% (active),-64% (active),-30.6% (active),10.3%
COC(C(=O)[C@@H](O)[C@@H](C)O)[C@@H]1Cc2cc3cc(O[C@H]4C[C@@H](O[C@H]5C[C@@H](O)[C@H](O)C(C)O5)[C@H](O)C(C)O4)cc(O)c3c(O)c2C(=O)[C@H]1O[C@H]1C[C@@H](O[C@H]2C[C@@H](O[C@H]3C[C@@H](OC)[C@H](O)C(C)O3)[C@@H](O)C(C)O2)[C@H](O)C(C)O1 (stereo not given in full),35.2%,38.2%,44.8%,39.7%,11.5%,11.2%,63.7%,40%
S=C(Nc1ccc(-c2nc(N3CCOCC3)c3cccn3n2)cc1)Nc1cccnc1,-4.82% (active),32.8%,31.8%,46.7%,20.4%,17.3%,32.9%,28.1%
O=C1c2ccc3c4ccc5c6c(ccc(c7ccc(c2c37)C(=O)N1CCC[P+](c1ccccc1)(c1ccccc1)c1ccccc1)c64)C(=O)N(CCC[P+](c1ccccc1)(c1ccccc1)c1ccccc1)C5=O,41.1%,74%,0.931% (active),24.5%,37.1%,46%,25.5%,10.5%
Cn1c(=O)c2c(nc(NC3=NS(=O)(=O)c4ccccc43)n2CC(=O)N2CCc3ccccc32)n(C)c1=O,91.3%,91.7%,101%,95.2%,103%,97.9%,96.9%,107%
COc1ccc(-c2csc(NC(=O)CSc3nc(-c4ccccc4)cc(=O)[nH]3)n2)cc1,15.1%,8.89% (active),49.9%,93.5%,50.7%,35.8%,83.5%,73.9%
COc1cc(/C=C\c2cc(/C=C\c3ccc(O)c(OC)c3)n(C(=O)COc3ccc(Cl)cc3Cl)n2)ccc1O,15%,1.41% (active),-12.1% (active),16.7%,4.21% (active),3.48% (active),38.5%,9.93% (active)
CN1CCN(C(=O)c2ccc(NC(=O)Nc3ccc(-c4nc(N5CCOCC5)c5cccn5n4)cc3)cc2)CC1,-34.3% (active),-9.61% (active),0.865% (active),11%,5.32% (active),7.02% (active),5.54% (active),9.01% (active)
COc1ccc(-c2nnc(-c3ccc4c(c3)nc(-c3ccncc3)n4C3CCCCC3)o2)cc1,30.8%,54.6%,75.9%,95.9%,65.6%,62.3%,88.8%,71.9%
COC(=O)c1n[nH]c2ccc3nc(-c4cn[nH]c4C(F)(F)F)c4c(c3c12)CCCC4,57%,35.5%,39.3%,28.3%,53%,22.9%,15.7%,26.8%
COc1ccc2c(O)c(/C=C3\N=Nc4ncccc43)oc2c1C[C@H]1CCNC[C@H]1F,41.5%,-54.6% (active),7.14% (active),-15.5% (active),2.59% (active),-6.67% (active),0.205% (active),-17.4% (active)
O=C1/C(=C/c2ccc(F)cc2)COc2ccc(O)c(O)c21,4.43% (active),3.57% (active),1.65% (active),-44.8% (active),17.7%,-3.28% (active),19.9%,1.7% (active)
O=C(O)[C@@H]1c2ccccc2-c2ccccc2[C@H]1C(=O)O,102%,114%,100%,101%,94.6%,92.6%,100%,105%
COC1C[C@H](O[C@@H]2C[C@H](O[C@@H]3C[C@H](O[C@@H]4C(=O)c5c(cc6cc(O[C@H]7C[C@@H](O[C@H]8C[C@@H](O)[C@H](O)C(C)O8)[C@H](O)C(C)O7)c(C)c(O)c6c5O)C[C@H]4C(OC)C(=O)[C@@H](O)[C@@H](C)O)OC(C)[C@H]3O)OC(C)[C@@H]2O)OC(C)[C@@H]1O (stereo not given in full),-4.81% (active),-20.4% (active),-62% (active),9.73% (active),4.52% (active),4.82% (active),-18.8% (active),4.61% (active)
Oc1c(Cl)cc(Cl)c2ccc(Cn3cc(-c4cc(F)cc(F)c4)nn3)nc12,40.4%,70.9%,60.8%,4.81% (active),34.4%,5.12% (active),103%,102%
COc1ccc(/C=N/NC(=O)CCN2c3ccccc3Sc3ccccc32)cc1,81.5%,84.8%,8.72% (active),57.4%,42.7%,69.4%,92.3%,53.8%
COc1cc(OC)c2sc(-c3ccc(-n4cncc4-c4ccc(OC)c(OC)c4)cc3)nc2c1,29.7%,44.5%,53.3%,55.7%,44.5%,40.8%,76.4%,52.8%

# From PubChem BioAssay (NCI)
